Test results as given in PubChem BioAssay (NCI).
Compounds without any hit were thinned out: in the full panel of roughly 79,000, 15% have a hit. A number with no mark means an inactive call. Active and inactive are the calls of the source. No stated cut-off is given here; in the data, active means growth inhibition above about 70%; inactive means the rest.

Legend:
[1] = NCI Yeast Anticancer Drug Screen. Data for the rad50 strain (AID 155);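 further: 0% = growth of vehicle-only cultures of the same strain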; conditions: S. cerevisiae rad50 strain growth inhibition, stronger effect = higher value
Outline: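 Compounds were tested on a yeast strain with an engineered DNA damage repair alteration; the reported value is growth inhibition normalised to vehicle treatment.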

[2] = NCI Yeast Anticancer Drug Screen. Data for the mec2-1 strain (AID 157); conditions: S. cerevisiae mec2-1 strain, stronger effect = higher value
Outline: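 Compounds were applied to mec2-1 yeast cells. Their growth was then compared with that of vehicle-treated cultures to give growth inhibition.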

[3] = NCI Yeast Anticancer Drug Screen. Data for the sgs1 mgt1 strain (AID 161);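 further: 0% = growth of cultures given vehicle only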; conditions: S. cerevisiae sgs1 mgt1 strain, stronger effect = higher value
Outline: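 This yeast growth screen uses a strain with defined DNA-repair lesions; compound-treated growth is compared with vehicle-treated growth.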

[4] = NCI Yeast Anticancer Drug Screen. Data for the cln2 rad14 strain (AID 165);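 further: 0% = growth equal to vehicle treated cultures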; conditions: S. cerevisiae cln2 rad14 strain, stronger effect = higher value
Outline: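 Strain: cln2 rad14 yeast, altered in cell cycle control and DNA damage repair. Read-out: growth inhibition vs vehicle.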

[5] = NCI Yeast Anticancer Drug Screen. Data for the bub3 strain (AID 167); conditions: S. cerevisiae bub3 mutant strain, stronger effect = higher value
Outline: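 Growth of a checkpoint-deficient yeast mutant is measured after compound exposure. Values represent inhibition relative to vehicle.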

[6] = NCI Yeast Anticancer Drug Screen. Data for the mlh1 rad18 strain (AID 175); conditions: S. cerevisiae mlh1 rad18 strain growth inhibition, stronger effect = higher value
Outline: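 A repair-deficient yeast strain is exposed to test compound, and growth is scored relative to vehicle-treated controls.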

[7] = at 5.0 µM (retest, dose inferred, filed as 0.5)
[8] = at 50.0 µM (retest, dose inferred, filed as 5.0)

SMILES	growth inhibition [1, 7]	growth inhibition [1, 8]	growth inhibition ([1]; at 50.0 µM)	growth inhibition [2, 7]	growth inhibition [2, 8]	growth inhibition ([2]; at 50.0 µM)	growth inhibition [3, 7]	growth inhibition [3, 8]	growth inhibition ([3]; at 50.0 µM)	growth inhibition [4, 7]	growth inhibition [4, 8]	growth inhibition ([4]; at 50.0 µM)	growth inhibition [5, 7]	growth inhibition [5, 8]	growth inhibition ([5]; at 50.0 µM)	growth inhibition [6, 7]	growth inhibition [6, 8]	growth inhibition ([6]; at 50.0 µM)
CCCCCCCCCCCCN=C(N)N	80% (active)	98% (active)	99.1% (active)	72% (active)	99% (active)	99.3% (active)	87% (active)	99% (active)	99% (active)	59%	98% (active)	98.5% (active)	96% (active)	99% (active)	99.4% (active)	71% (active)	98% (active)	98.4% (active)
NN1CCCC1C(=O)O (centres undefined)	-1%	2%	23.1%	-2%	-1%	53.1%	0%	0%	28.2%	3%	-2%	76.2% (active)	4%	-2%	99.3% (active)	-1%	2%	65.6%
CCC[CH2][Sn]1([CH2]CCC)[O]C(=O)c2cccnc2[O]1	34%	94% (active)	85.3% (active)	31%	97% (active)	85.5% (active)	42%	97% (active)	85.3% (active)	22%	93% (active)	78.4% (active)	47%	97% (active)	87.7% (active)	51%	97% (active)	84.5% (active)
COc1ccc(/C=C/[N+](=O)[O-])c(OC)c1OC	43%	50%	84.5% (active)	52%	55%	92.5% (active)	48%	100% (active)	93.2% (active)	50%	99% (active)	54%	69%	99% (active)	91.8% (active)	39%	48%	87.8% (active)
CCC[CH2][Sn]1([CH2]CCC)[O]CC(CN2CCCC2)[O]1 (centres undefined)	30%	96% (active)	83.8% (active)	28%	98% (active)	87.3% (active)	46%	97% (active)	84.2% (active)	26%	95% (active)	82.3% (active)	36%	97% (active)	86.9% (active)	48%	97% (active)	82.2% (active)
C1CC[N-]CC1.[Cl][Au]([Cl])[Cl]	42%	93% (active)	93.3% (active)	15%	63%	65.5%	26%	89% (active)	93% (active)	31%	74% (active)	60.4%	25%	76% (active)	48.9%	34%	94% (active)	96.8% (active)
CC1CCS(=O)(=O)CC1.[Cl][Hg][Cl]	98% (active)	99% (active)	99.6% (active)	99% (active)	99% (active)	99.6% (active)	99% (active)	99% (active)	99.6% (active)	99% (active)	99% (active)	99.3% (active)	99% (active)	99% (active)	99.5% (active)	99% (active)	99% (active)	99.5% (active)
CCC[CH2][Sn]1([CH2]CCC)[O]C(=O)c2cc(C)ccc2[O]1	82% (active)	97% (active)	88.8% (active)	89% (active)	98% (active)	90.8% (active)	86% (active)	98% (active)	91.5% (active)	71% (active)	97% (active)	89.3% (active)	91% (active)	98% (active)	90.6% (active)	91% (active)	98% (active)	89% (active)
